Screens from PubChem.
Shown are actives, neighbours in structure and some others; about 1.4% of the full set was active somewhere.
EPAC1 antagonist = blocks human EPAC1 exchange factor | hit rate 0.14% among 360,000 | Potency, µM (top dose mostly 115 µM), for inactives: at the highest dose activity change, negative = inhibition, hits mostly inhibitors | EPAC1 GEF assay, Rap1b-BODIPY-GDP exchange fluorescence | AID 720709;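 further: plate controls were vehicle for no effect and positive control for full effect; nearly all actives have a fitted effect of over 50% in size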
EPAC2 ag = EPAC2 (human) agonism; EPAC2 activation, biochemical qHTS; response scale: 100% = 6.5 mM cAMP response; Potency, µM (doses to about 154 µM), for the others: top-dose activation, most hits filed as activators; AID 720711; hit rate 0.079% among 360,000; Q8WZA2; further: nearly all actives have a fitted effect of over 50% in size
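Readout is BODIPY fluorescence (480 nm excitation, 540 nm emission), which falls as labeled GDP is exchanged off Rap1B. EPAC2 at 100 nM acted on 250 nM RAP1B-BODIPY-GDP with 50 uM GDP present.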
EPAC2 antagonist = blocks human EPAC2 exchange factor; Q8WZA2; EPAC2 GEF exchange of Rap1B-BODIPY-GDP, fluorescence; Potency, µM (series often up to 114 µM), inactives show at the top dose activity, negative = inhibition, actives largely listed as inhibitors; hit rate 0.18% among 360,000; further: on the % scale 0 is the no-effect control and ±100 the full control effect; nearly all actives have a fitted effect of over 45% in size
EPAC1 agonist = activates human EPAC1 exchange factor; EPAC1 agonist qHTS, biochemical assay; response scale: 100% = response to 6.5 mM cAMP; O95398; hit rate 0.073% among 360,000; AID 720707; Potency, µM (highest dose often 154 µM), without a hit: at the top dose activation, usual class: activators; further: nearly all actives have a fitted effect of over 60% in size
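Nucleotide exchange assay: 100 nM EPAC1 with 250 nM Rap1B loaded with BODIPY-GDP and 50 uM GDP, room temperature. Fluorescence (480/540 nm) read every 5 min for 30 min; signal change normalized to 6.5 mM cAMP as full agonist.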
BRCA1 expr act = BRCA1 expression activation; MCF7-BRCA1-FFLuc reporter, luminescence, 48 h; response scale: scaled: vehicle 0%, 10 µM genistein 100%; Potency, µM (doses to about 46.1 µM), for the others: at the highest dose activation, most hits filed as activators; hit rate 1.1% among 380,000; further: nearly all actives have a fitted effect of over 80% in size
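Cells: MCF7-BRCA1-FFLuc, 2000/well. Exposure: 48 h, 37 °C, 5% CO2. Read: luminescence, 15 min post-substrate. Controls: genistein 10 microM (maximal activation), DMSO (neutral).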
USP1 inh = inhibitors of human USP1/UAF1 deubiquitinase | Potency, µM (top dose mostly 57.1 µM), inactives show at the highest dose activity change, negative = inhibition, usual class: inhibitors | recombinant USP1/UAF1, Ub-Rhodamine cleavage fluorescence | O94782 | hit rate 0.23% among 390,000; further: on the % scale 0 is the no-effect control and ±100 the full control effect; nearly all actives have a fitted effect of over 60% in size
Target sequence (O94782 whole entry, looked up): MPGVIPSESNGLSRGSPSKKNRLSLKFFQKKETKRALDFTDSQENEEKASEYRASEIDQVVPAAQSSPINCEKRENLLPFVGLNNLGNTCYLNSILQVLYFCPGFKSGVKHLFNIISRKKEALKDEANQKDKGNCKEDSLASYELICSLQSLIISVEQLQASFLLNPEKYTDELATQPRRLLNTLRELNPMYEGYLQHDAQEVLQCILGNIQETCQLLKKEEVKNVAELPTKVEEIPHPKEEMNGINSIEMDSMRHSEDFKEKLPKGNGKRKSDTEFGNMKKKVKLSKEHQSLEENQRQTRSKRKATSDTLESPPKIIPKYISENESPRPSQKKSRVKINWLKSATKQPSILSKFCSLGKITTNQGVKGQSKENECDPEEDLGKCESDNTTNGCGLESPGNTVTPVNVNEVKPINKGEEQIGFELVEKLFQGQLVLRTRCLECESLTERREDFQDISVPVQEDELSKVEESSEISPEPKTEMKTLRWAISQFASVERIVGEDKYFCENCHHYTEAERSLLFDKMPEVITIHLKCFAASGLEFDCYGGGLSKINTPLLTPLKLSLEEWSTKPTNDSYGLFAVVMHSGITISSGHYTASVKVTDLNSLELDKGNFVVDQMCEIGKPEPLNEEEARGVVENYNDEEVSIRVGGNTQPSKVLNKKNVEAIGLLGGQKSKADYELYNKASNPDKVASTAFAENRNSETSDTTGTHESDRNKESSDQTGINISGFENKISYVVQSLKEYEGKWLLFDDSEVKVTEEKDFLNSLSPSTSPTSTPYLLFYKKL
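1 nM enzyme complex + cpd, 15 min RT; start with Ub-Rho 150nM final; kinetic fluorescence ex 480/em 540, 6 reads q60 s. Buffer 50mM HEPES pH 7.8, 0.5mM EDTA, 0.1 mg/ml BSA, 1mM TCEP, 0.01% Tween-20.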
Active calls of the source: *; ? = inconclusive; · = no result given. The call rests on the fitted dose curve; in most records, active means well fitted curve in the direction sought with a large enough effect; inconclusive means small, poorly fitted or top-dose-only effect, or another doubt; inactive means no such curve, though single readings can be large; an effect the other way counts as inactive or inconclusive. Potency means the concentration at half of the fitted maximal effect.

SMILES	EPAC1 antagonist	EPAC2 ag	EPAC2 antagonist	EPAC1 agonist	BRCA1 expr act	USP1 inh
Cc1cn2c(=O)cc(COc3cc(C)c(Cl)c(C)c3)nc2s1	·	·	·	·	-12%	-16%
COc1ccccc1Nc1nnc(SCC(=O)c2c(N)n(C3CC3)c(=O)[nH]c2=O)s1	-8%	5%	11%	2%	-18%	-21%
Cc1ccc(-n2nnnc2C(=Cc2ccc(N(C)C)cc2)c2nnnn2-c2ccc(C)cc2)cc1	15%	12%	3%	6%	-15%	22µM*
Cn1c(=O)c2c(-c3ccccc3)n3c4ccccc4nc(-c4ccccc4)c3c2n(C)c1=O	·	·	·	·	·	-10%
COC(=O)[C@@H](C)NC(=O)c1ccc2oc(CCc3ccccc3)nc2c1	-8%	5%	0%	8%	11µM*	-22%
O=C(N/N=C/c1c[nH]c2ccccc12)c1cccc(O)c1	4%	7%	1%	9%	13µM*	-19%
Cc1ccc(-c2csc(N3CCC(C(N)=O)CC3)n2)cc1	-4%	7%	-9%	6%	?	·
COc1ccc(CCn2c(=N)c(S(=O)(=O)c3ccc(C)cc3)cc3c(=O)n4ccccc4nc32)cc1	105%	-7%	89µM*	-17%	-9%	-17%
O=c1oc(-c2cccs2)nc2sc3c(c12)CCCCC3	9%	8%	2%	1%	10µM*	-3%
O=C1O[C@@H](c2ccccc2)C[C@@H](O)[C@H](O)CCCc2ccccc21	-16%	8%	-3%	-11%	7%	·
Cc1ccc(CN(C(=O)COc2ccc(Cl)c(C)c2)c2ccccn2)o1	·	·	·	·	0%	-13%
COC(=O)c1c(NC(=O)CS(=O)(=O)c2ccc(C)cc2)sc2c1CCCCC2	·	·	·	·	-15%	-19%
CCCCN(c1ccccc1)S(=O)(=O)c1cc2c3c(c1)C(C)C(=O)N3CCC2 (stereo not given)	·	·	·	·	·	-10%
COc1ccccc1N(C)S(=O)(=O)c1ccc(C(=O)OCC(=O)Nc2cc(C)on2)cc1	-27%	4%	-7%	1%	1%	-21%
CN(C)C(=O)COc1ccc2cc(-c3ccccc3)c(=O)oc2c1	2%	0%	8%	2%	11µM*	-18%
COc1cccc(C(=O)NCCSc2ccc(C)cc2)c1	-10%	12%	-8%	-10%	14%	-15%
Cc1nnc(SCc2cccc3ccccc23)s1	-12%	21%	?	2%	1.3µM*	-7%
CCOC(=O)C1=CCN(S(=O)(=O)c2ccccc2Br)C1c1cccc(Cl)c1 (stereo not given)	-19%	10%	-11%	-6%	-32%	·
CCOc1ccc(N(CC(=O)N2CCCCCC2)S(=O)(=O)c2ccc(F)cc2)cc1	20%	8%	-22%	8%	10%	-17%
CCCc1nnc(NC(=S)Nc2ccccc2)s1	8%	1%	13%	-9%	2.2µM*	-13%
Cc1ccc(S(=O)(=O)NC(=O)Nc2ccc(N(C)C)cc2)cc1	9%	10%	-7%	-5%	-59%	18µM*
CC1(C(=O)NCc2ccccc2Br)CCN1C(=O)CCc1ccc(Cl)cc1Cl (stereo not given)	3%	9%	-15%	12%	-20%	·
O=C(CNC(=O)c1cccs1)OCc1c(F)cccc1Cl	-23%	1%	1%	-3%	23%	-9%
COC(=O)c1ccc(NC(=O)c2cccc(OC)c2)cc1	0%	-4%	-4%	-3%	2.5µM*	-7%
O=C(NCCC(NS(=O)(=O)OCC(Cl)(Cl)Cl)c1ccccc1)C(F)(F)F (stereo not given)	-8%	0%	1%	-1%	-17%	-23%
SMILES	EPAC1 antagonist	EPAC2 ag	EPAC2 antagonist	EPAC1 agonist	BRCA1 expr act	USP1 inh
Cn1ccc(C(=O)OCC(=O)Nc2ccccc2Cl)n1	5%	6%	-1%	-5%	-13%	-14%
Cc1cc(C)cc(NC(=O)CSc2nnc(-c3ccccc3C)o2)c1	5%	-11%	10%	-3%	?	-16%
O=S(=O)(Nc1ccccc1)c1ccc(-c2csnn2)cc1	0%	-2%	-13%	0%	-10%	-10%
Cc1ccsc1/C=C(\CC(=O)O)c1nc2ccccc2o1	-5%	3%	4%	-9%	7.9µM*	-13%
CCCCN1C(=O)/C(=C/C=C2/CC(C)(C)CN2C)SC1=S	51%	18%	56%	?	10µM*	22µM*
COc1ccc(Nc2nc3ccccc3n2C)cc1	-13%	4%	3%	11%	5.6µM*	-13%
CCN(CC)C(=O)c1sc(NC(=O)c2ccc3c(c2)OCO3)c(C(N)=O)c1C	-8%	8%	-4%	-13%	11µM*	-12%
Cc1cc(C)nc(-n2nc(C)c(Sc3ccc(F)cc3)c2N)n1	-2%	5%	-1%	-3%	7.1µM*	-16%
CCN1CCN(Cc2c(O)ccc3c2O/C(=C\C=C\c2ccccc2)C3=O)CC1	47%	?	56%	100µM*	-56%	?
CCOC(=O)c1ccc(CNCc2ccc(Br)cc2)cc1	-6%	10%	-1%	3%	-38%	-5%
COc1ccc(NC(=O)Nc2ccc3oc(C)nc3c2)cc1	-6%	4%	-5%	-5%	2.8µM*	-5%
NC(=O)c1ccsc1NC(=O)COC(=O)c1ccccn1	3%	10%	3%	-3%	26%	-3%
CCS(=O)(=O)N1CCC(c2nc(-c3ccc(C)cc3)no2)CC1	-11%	-8%	1%	1%	30%	-15%
COc1cccc(C(=O)Nc2nc3c(s2)CN(C)CC3)c1	-2%	2%	-1%	5%	14µM*	-4%
Cc1ccc(O)c(N/C=C/C(=O)c2ccc(F)cc2)c1	-1%	-4%	-3%	1%	6.3µM*	-9%
Cc1ccc(NC(=O)CSc2nc(-c3ccco3)nc3cc(=O)[nH]n23)cc1C	·	·	·	·	·	-18%
CO[C@H](C(=O)N(C)C[C@@H]1OCc2ccccc2-c2c(n(C)c3ccccc23)C(=O)N([C@H](C)CO)C[C@@H]1C)c1ccccc1	13%	3%	2%	-10%	5%	-21%
O=C(OC(c1ccccc1)c1nccc2ccccc12)c1cccc([N+](=O)[O-])c1 (stereo not given)	-7%	14%	-5%	4%	7.1µM*	-26%
COc1ccccc1Oc1ccnc2cc(Cl)ccc12	-17%	6%	40µM*	-1%	-3%	-11%
Cn1nnc2c(NCc3ccco3)ncnc21	·	·	·	·	13%	·
O=C(NCc1ccccc1)c1cc(C2CCCCN2C(=O)c2ccc(Cl)cc2)on1 (stereo not given)	-1%	8%	-21%	-1%	6%	·
CCOC(=O)[C@]12CCC=C1N(Cc1ccccc1)C(=O)[C@H](CC(=O)NCC13CC4CC(CC(C4)C1)C3)C2	-3%	-1%	-3%	-9%	-12%	·
CN(C)c1ccc(/C=C/C(=O)c2ccccc2O)cc1	7%	15%	4%	14%	3.2µM*	?
Cc1ccccc1C(=O)Nc1ccnn1C1CCN(C(=O)c2cnsn2)CC1	-5%	4%	5%	1%	-1%	-7%
Cc1nc2ccccc2n1-c1ccccc1	9%	-1%	14%	-3%	0%	-14%
